Laboratory results: the supplement of paper PMC10981050
Where “and” joins values, the source holds several entries; their conditions need not be identical. Equal entries are not always repeated. Structures can show the parent of a compound that is named as a salt.

Assays:
Assay in all cases: cell viability relative to vehicle control; higher = less cytotoxic
Conditions in all cases: 10 µM
K562 = test system: K562
In short: (§1)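 Mutant clones made by CRISPR editing and their isogenic wild-type counterparts, from four leukaemia lines, were exposed to a single 10 µM dose of each library compound for 48 h. The supernatant was then removed and CellTiter-Glo luminescence was read. Viability was reported as percent of the on-plate vehicle control.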

MARIMO = test system: MARIMO
In short: as §1

MOLM14 = test system: MOLM14
In short: as §1

OCI-AML2 = test system: OCI-AML2
In short: as §1

Row | SMILES | cell viability (K562; SRSF2 genotype: SRSF2 P95H/wt) | cell viability (K562; SRSF2 genotype: SRSF2 wt/wt) | cell viability (MARIMO; SRSF2 genotype: SRSF2 P95H/wt) | cell viability (MARIMO; SRSF2 genotype: SRSF2 wt/wt) | cell viability (MOLM14; SRSF2 genotype: SRSF2 P95H/wt) | cell viability (MOLM14; SRSF2 genotype: SRSF2 wt/wt) | cell viability (OCI-AML2; SRSF2 genotype: P95H/wt) | cell viability (OCI-AML2; SRSF2 genotype: wt/wt)
1 | O=C1CC[C@@]2(O)[C@H]3Cc4ccc(O)c5c4[C@@]2(CCN3CC2CC2)[C@H]1O5 [Naltrexone HCl] | 98.5% and 105% | 97.7% | 98.8% | 103% | 99.9% | 103% | 106% | 99.8%
2 | CC(C)(C)c1cc(C=C(C#N)C#N)cc(C(C)(C)C)c1O [Tyrphostin 9 (SF 6847)] | 14.4% and 18.5% | 18.5% | 23.8% | 23.8% | 17.7% | 12.2% | 5.2% | 11.5%
3 | Cc1cccc([C@H](C)c2c[nH]cn2)c1C [Dexmedetomidine HCl (Precedex)] | 99.1% and 101% | 91% | 102% | 100% | 102% | 104% | 107% | 110%
4 | CC(C)N(CCC(C(N)=O)(c1ccccc1)c1ccccn1)C(C)C (stereo unspecified) [disopyramide phosphate] | 98.9% and 108% | 106% | 104% | 109% | 104% | 104% | 107% | 96.2%
5 | Cc1c(N[C@@H](c2nnc(-c3ccc(C#N)cc3)o2)[C@H](C)O)ccc(C#N)c1Cl | 87.6% and 86.2% | 100% | 88.4% | 96.5% | 88.9% | 100% | 100% | 102%
6 | C[C@]12CC[C@H](O)C[C@@H]1CC[C@@H]1[C@@H]2CC[C@]2(C)C(=O)CC[C@@H]12 | 94.7% and 104% | 104% | 98.9% | 108% | 98.5% | 107% | 106% | 97.3%
7 | COc1ccc(C(CN(C)C)C2(O)CCCCC2)cc1 (stereo unspecified) [Venlafaxine HCl] | 99.9% | 98.7% | 95.8% | 99.7% | 96.9% | 98.6% | 99.8% | 107%
